# TEAD-YAP block = TEAD-YAP interaction inhibition, primary screen, TEAD-YAP interaction inhibitor project, luminescence, HEK-TIYL cells | TEAD-Gal4/YAP UAS-luciferase luminescence | inhibition, % at 9.12 µM | 640,000 tested, 1.4% active | AID 1259422, 2018; in the data active means inhibition above about 32%;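 further: 0% = median of test compound wells and 100% = reference inhibitor wells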
# MITF primary = MITF inhibitors, primary screen, biochemical, AlphaScreen, human. Microphthalmia-associated transcription factor (Homo sapiens), O75030. AlphaScreen MITF homodimerization, bead proximity signal. inhibition, % at 2.6 µM. 650,000 tested, 0.91% active. AID 1259374, 2018; in the data active means inhibition above about 50%;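 further: 0% = vehicle wells with protein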
# FBW7 activator = FBW7 E3 ligase activators, primary screen, biochemical, AlphaScreen, human | F-box/WD repeat-containing protein 7 (Homo sapiens), Q969H0 | AlphaScreen FBW7–phospho-cyclin E peptide binding, activator screen | normalized activity (activation), % at 26.1 µM | 650,000 tested, 0.13% active; in the data active means normalized activity above about 1.9%;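 further: purified mutant Fbw7 with reduced substrate affinity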
# GPR151 activ = activators of human GPR151, primary screen, cell-based, PathHunter beta-arrestin, luminescence | G-protein coupled receptor 151 (Homo sapiens), Q8TDV0 | PathHunter beta-arrestin GPR151 cells | activation, % at 11.2 µM | 650,000 tested, 1% active | AID 1508602, 2020; in the data active means activation above about 4.9%;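 further: 0% = median of compound wells and 100% = cells with positive control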
# Target sequence (Q8TDV0 whole entry, looked up): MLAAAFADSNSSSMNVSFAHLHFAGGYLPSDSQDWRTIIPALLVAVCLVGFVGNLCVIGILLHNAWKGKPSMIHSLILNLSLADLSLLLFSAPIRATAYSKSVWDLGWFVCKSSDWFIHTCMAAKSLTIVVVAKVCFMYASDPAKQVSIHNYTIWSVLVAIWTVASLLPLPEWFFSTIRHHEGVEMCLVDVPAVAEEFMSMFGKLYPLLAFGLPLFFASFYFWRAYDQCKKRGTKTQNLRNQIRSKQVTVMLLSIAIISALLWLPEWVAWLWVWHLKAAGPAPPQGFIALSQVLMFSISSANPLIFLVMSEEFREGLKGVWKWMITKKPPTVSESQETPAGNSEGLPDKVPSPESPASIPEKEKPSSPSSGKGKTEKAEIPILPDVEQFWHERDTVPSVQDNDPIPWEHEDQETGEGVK
# GPR151 confirm = GPR151 activators, triplicate retest, confirmation, cell-based, PathHunter beta-arrestin, luminescence | shares compounds with GPR151 activ | GPR151 PathHunter beta-arrestin cells, 90 min; % of EA-reagent control over plate median | activation, % at 11.2 µM | 6,700 tested, under 10 active | AID 1508609, 2020;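 active means mean percent activation across replicates above the confirmation screen cutoff of 4.91%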
# GPR119 ag = GPR119 activators in beta-arrestin cells, counter-screen for GPR151 activator project, cell-based, PathHunter beta-arrestin, luminescence, triplicate. activation, % at 11.2 µM. shares compounds with GPR151 activ. 90 min; 0 = compound-well median, 100 = enzyme-acceptor control. 6,700 tested, 0.3% active;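 active means mean percent activation in the counterscreen above 29.09%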;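 further: counterscreen on off-target GPR119 to flag nonselective hits from the GPR151 activator screen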
# Starred values were filed as active, the others as inactive; / = no result shown. An excerpt weighted towards active compounds, which were near 3.4% of everything screened.
SMILES,TEAD-YAP block,MITF primary,FBW7 activator,GPR151 activ,GPR151 confirm,GPR119 ag
CCOC(=O)C1CCN(Cc2c(Cl)cccc2Cl)CC1,-16,28,0,0,/,/
COc1ccc(C2=NS(=O)(=O)N(C)C(C(=O)N(C)C3CCCCC3)=C2)cc1,1,-9,0,11*,-1,-8
O=C(C1CCCC1)N1CCC(c2nc3c(nnn3Cc3ccccc3)c(=O)[nH]2)CC1,-2,14,0,0,/,/
CCN1CNC(=S)N(c2ccc(F)c(Cl)c2)C1,1,7,0,6.0*,0,-7
Cc1cc(Nc2ccc(F)c(Cl)c2)nc(-n2nc(C)cc2C)n1,6,15,1,-1,/,/
CCOc1c(Cl)cc(C(=O)O)cc1OC,-1,-23,0,6.4*,1,13
COc1cccc(NC(=O)CSc2cn(CC(=O)N3CCC(C)CC3)c3ccccc23)c1,-1,15,0,5.1*,1,3
COc1ccc(C2C(=O)N(C3CCCCC3)CC(=O)N2Cc2ccccc2)cc1OC (stereo unspecified),-1,13,0,3,/,/
O=C(Nc1cccc(S(=O)(=O)N2CCCCCC2)c1)NC1CCCCC1,3,-9,0,2,/,/
CCOC(=O)CSc1nc2c(sc(=S)n2Cc2ccccc2)c(=O)n1Cc1ccccc1,-14,-10,0,6.0*,0,-4
Cc1ccn2cc(-c3cccc(Cl)c3)nc2c1,-29,18,0,-7,/,/
O=C(COc1ccc(F)cc1)Nc1cccc(C(=O)O)c1,-10,6,0,6.5*,1,18
O=C(NNC(=O)c1ccccc1[N+](=O)[O-])c1ccc(-c2ccccc2)cc1,-13,-1,0,2,/,/
CCn1c2ccccc2n2c(=O)n(CC(=O)NCC3COc4ccccc4O3)nc12 (stereo unspecified),13,-5,1,7.5*,2,7
O=C(CSc1nnc2ccc(-c3cccnc3)nn12)N1CCc2ccccc21,-5,9,1,5.4*,1,4
CCOC(=O)CSc1nc2c(c(=O)n1Cc1ccccc1)C1(CCCC1)Cc1ccccc1-2,-4,21,1,7.5*,0,12
O=C(Nc1ccc2c(c1)CN(Cc1cccnc1)CC2)C1CCCO1 (stereo unspecified),0,12,0,0,/,/
COc1cc(Nc2nc(-c3ccc(C(=O)N4CCN(C)CC4)cc3)nc3c2ncn3C(C)C)cc(OC)c1OC,30,-1,0,0,/,/
O=C(CC1C(=O)NCCN1CC(c1ccccc1)c1ccccc1)NC1CCC(O)CC1 (stereo unspecified),2,12,0,5.3*,-1,-7
O=C(CSc1nccn1Cc1ccc(F)cc1)Nc1nccs1,-16,-7,0,7.0*,0,-2
CC(C)n1c2ccccc2c2nnc(SCC(=O)Nc3nc4ccccc4s3)nc21,0,-3,0,-1,/,/
O=C1NC2(CCCCCCC2)C(=O)N1CC(=O)N1CCCc2ccccc21,3,-9,0,1,/,/
O=S(=O)(c1ccc(F)cc1)N1CCN(c2cc(-n3ccnc3)ncn2)CC1,-4,-11,0,1,/,/
Cc1ccc(NC(=O)c2c(C(=O)O)cccc2[N+](=O)[O-])c([N+](=O)[O-])c1,7,-12,0,0,/,/
CN1CCN(CC(=O)Nc2c(C(=O)C3CC3)oc3ccccc23)CC1,-10,-1,0,1,/,/
SMILES,TEAD-YAP block,MITF primary,FBW7 activator,GPR151 activ,GPR151 confirm,GPR119 ag
Cc1c(N=Cc2c(O)[nH]c3ccccc23)cccc1[N+](=O)[O-],0,-3,0,-1,/,/
Cc1ncc(CO)c(/C=N/NC(=S)Nc2cccc(Cl)c2)c1O,1,38,-1,1,/,/
COC(=O)C1=C(O)/C(=C/c2cc(C)n(-c3cc(C)ccc3C)c2C)N=C1C,9,-9,0,5.2*,-1,-8
CCc1cccc(NC(=O)CN(C2=NC3CS(=O)(=O)CC3S2)c2cccc(C)c2)c1 (stereo unspecified),7,0,-1,13*,1,-16
CC(C)OC(=O)CCC/C=C\C[C@@H]1[C@@H](/C=C/[C@@H](O)CCc2ccccc2)[C@H](O)C[C@@H]1O,/,-6,/,5.4*,0,-1
CN1C(=O)c2ccc(C(=O)Nc3ccccc3I)cc2C1=O,9,6,0,5.2*,0,-1
CCNC(=O)C(=O)NCC1OCCCN1S(=O)(=O)c1ccccc1 (stereo unspecified),0,2,0,5.2*,0,-9
OCCN(CCO)Cc1c(Cl)cccc1Cl,2,32,0,-1,/,/
CC1(C)Cc2c(C#N)c(N3CCCC3)nc(-c3ccco3)c2CO1,0,-4,0,12*,1,4
CC1(C)CC(=O)C2=C(C1)N(c1sc3c(c1C#N)CCCCC3)C(N)=C(C#N)C2c1cccc([N+](=O)[O-])c1 (stereo unspecified),-4,-12,0,1,/,/
O=C(COc1ccccc1)Nc1ccc2oc(-c3ccccc3)nc2c1,-22,-11,0,6.3*,0,10
COc1ccc(-c2nc(Nc3ccc(Oc4ccccc4)cc3)nc(OC)n2)cc1,3,16,0,2,/,/
CC1CCCCN1C(=O)COc1ccc(S(=O)(=O)N2CCCC2)cc1[N+](=O)[O-] (stereo unspecified),2,20,0,0,/,/
Cc1nc2sc(C(=O)c3ccc(Br)cc3)c(N)c2c(C)c1CC(=O)c1ccccc1,-1,-2,0,7.0*,0,-11
COc1cccc(NC(=O)C2CCCN2S(=O)(=O)c2cccc3cccnc23)c1 (stereo unspecified),-21,5,0,7.3*,0,0
O=C(Nc1cccc(OC(=O)c2cc(S(=O)(=O)N3CCCCC3)ccc2Cl)c1)c1ccco1,-8,-5,0,0,/,/
Cc1ccccc1OCc1nc(N(C)CCN(C)C)c2cc(-c3cn[nH]c3)ccc2n1,22,13,0,0,/,/
Cc1nc2ccc(NS(=O)(=O)c3ccc(Br)c(C(=O)O)c3)cc2s1,-6,-15,1,-1,/,/

# Screening data from PubChem BioAssay.
